# Laboratory results published in ChEMBL document CHEMBL3433997, “St. Jude Leishmania screening dataset” (2016).
# What was measured:
# Type in all cases: functional
# [1] = molecular target: Solute carrier family 2, facilitated glucose transporter member 1 (Homo sapiens) (UniProt P11166); assay: ST_JUDE_LEISH: Cytotoxicity at 2uM final concentration against transgenic Leishmania Mexicana promastigotes LmGLUT1 that are glucose transport deficient and complemented with the human glucose transporter GLUT1. Activity is measured by DNA content using SYBR green in vitro
# Solute carrier family 2, facilitated glucose transporter member 1 (Homo sapiens), sequence (P11166 whole entry): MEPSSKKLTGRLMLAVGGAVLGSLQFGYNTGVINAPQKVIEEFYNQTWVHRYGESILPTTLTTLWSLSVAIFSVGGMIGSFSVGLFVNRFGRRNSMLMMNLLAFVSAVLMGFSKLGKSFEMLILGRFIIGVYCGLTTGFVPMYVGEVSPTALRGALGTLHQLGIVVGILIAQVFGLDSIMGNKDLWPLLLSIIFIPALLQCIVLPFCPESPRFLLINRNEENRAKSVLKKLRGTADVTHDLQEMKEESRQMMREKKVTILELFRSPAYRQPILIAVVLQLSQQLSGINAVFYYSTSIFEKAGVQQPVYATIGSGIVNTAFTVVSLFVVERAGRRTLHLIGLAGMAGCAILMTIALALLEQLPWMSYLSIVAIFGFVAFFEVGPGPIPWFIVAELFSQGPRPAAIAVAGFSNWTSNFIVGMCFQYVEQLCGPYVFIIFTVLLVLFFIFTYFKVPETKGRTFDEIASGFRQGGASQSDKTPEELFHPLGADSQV
# [2] = molecular target: Hexose transporter 1 (Plasmodium falciparum) (UniProt O97467); assay: ST_JUDE_LEISH: Cytotoxicity at 2uM final concentration against transgenic Leishmania Mexicana promastigotes LmPfHT that are glucose transport deficient and complemented with the Plasmodium falciparum hexose transporter. Activity is measured by DNA content using SYBR green in vitro
# [3] = molecular target: Glucose transporter (Leishmania mexicana) (UniProt O61059); assay: ST_JUDE_LEISH: Cytotoxicity at 2uM final concentration against transgenic Leishmania Mexicana promastigotes LmGT2 that are glucose transport deficient and complemented with the L. Mexicana glucose transporter 2. Activity is measured by DNA content using SYBR green in vitro
SMILES,inhibition [1] [%],inhibition [2] [%],inhibition [3] [%]
O=C(C=Cc1ccc(Cl)c(Cl)c1)NCCCCCN1CCCC(CCCNC(=O)c2ccc3c(c2)OCO3)C1 (stereo unspecified),2.29,0.94,-0.94
COc1ccc(-c2nonc2NC(=O)c2ccc(OC(C)C)cc2)cc1OC,0.75,3.06,3.04
Cc1cc(NC(=O)c2cccs2)ccc1OC1CCN(Cc2ccccc2)C1 (stereo unspecified),0.25,-0.44,1.56
O=c1cc(NCCCNCc2ccc(C(F)(F)F)s2)[nH]c2ccccc12,-0.41,0.6,0.9
c1ccc(CCNc2ccnc(Nc3ccc4cn[nH]c4c3)n2)cc1,17.8,14.8,10
O=C(Cc1ccc(NC(=O)c2ccc(O)c(-c3ccc(Cl)c(Cl)c3)c2)cc1)NCCN1CCCCC1,-0.79,-0.35,0.58
CN(CCN)Cc1ccc(-c2ccc(-c3nc4cc(C(F)(F)F)ccc4[nH]3)s2)cc1,15.1,14.8,11.4
COc1cc(C(=O)NC2CC(C)(C)N(C)C(C)(C)C2)ccc1-c1nc2cc(Cl)c(Cl)cc2[nH]1,-0.5,1.21,3.3
Nc1c2c(nc3ccc(Oc4ccc(Cl)cc4)cc13)CCCC2,60.9,70.5,40.5
O=C(NC(=S)NCc1ccncc1)c1ccccc1,2.06,-1.93,1.6
CCNc1cc(C(=O)N[C@@H](Cc2ccccc2)[C@H](O)CNCCC(C)(C)C)c(F)c(N2CCCCS2(=O)=O)c1,6.09,-0.44,0.33
O=C(Nc1ccccc1)N(Cc1cccc(-c2ccc(CNC3CCCC3)cc2)c1)C1CCN(Cc2ccccc2)CC1,5.58,4.72,2.99
